Unmarked numbers belong to inactive results. A call without a number means that no potency is given here. Calls of active or inactive are those of the source. Calls follow the shape of the full dose curve.

Acetylcholinesterase (Homo sapiens), sequence (P22303 whole entry, looked up): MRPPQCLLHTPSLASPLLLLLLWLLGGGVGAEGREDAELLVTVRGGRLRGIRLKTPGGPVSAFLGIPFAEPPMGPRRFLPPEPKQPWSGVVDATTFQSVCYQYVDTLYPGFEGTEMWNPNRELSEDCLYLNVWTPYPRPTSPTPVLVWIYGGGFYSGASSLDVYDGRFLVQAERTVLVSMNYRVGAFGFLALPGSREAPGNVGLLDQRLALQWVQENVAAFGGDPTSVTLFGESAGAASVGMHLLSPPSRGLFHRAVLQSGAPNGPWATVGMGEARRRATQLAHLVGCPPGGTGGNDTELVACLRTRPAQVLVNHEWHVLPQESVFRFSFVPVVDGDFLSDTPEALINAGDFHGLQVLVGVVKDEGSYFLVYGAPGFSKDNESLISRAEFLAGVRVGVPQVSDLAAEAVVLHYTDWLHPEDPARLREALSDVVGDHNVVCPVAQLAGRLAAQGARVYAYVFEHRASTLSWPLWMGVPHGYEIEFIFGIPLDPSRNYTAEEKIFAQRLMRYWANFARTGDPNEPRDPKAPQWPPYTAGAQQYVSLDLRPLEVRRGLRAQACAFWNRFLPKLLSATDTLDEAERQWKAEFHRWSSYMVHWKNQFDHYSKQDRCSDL

This assay deals with Acetylcholinesterase (Homo sapiens) (UniProt P22303). The assay is described as follows: Acetylcholinesterase (AChE) small molecule antagonists: enzyme-based qHTS assay (AID 1347397). Also: nearly all actives have a fitted effect of over 55% in size. Conditions: Potency: AChE enzyme activity inhibition; outcome: AChE enzyme activity inhibition; series mostly up to 115 µM. The source says:
National Center for Advancing Translational Sciences [NCATS]
Division of Preclinical Innovation [DPI]
U.S. Environmental Protection Agency [EPA]
National Institutes of Environmental Health Sciences [NIEHS]
National Toxicology Program [NTP]
U.S. Food and Drug Administration [FDA]
Acetylcholinesterase (AChE) is the primary cholinesterase in the body that hydrolyzes a key neurotransmitter, acetylcholine. Inhibition of AChE activity can lead to neurotoxicity. The known inhibitors include organophosphorous pesticides (OP), chemical warfare agents, drugs, and various phytochemicals.
An enzyme-based assay with the recombinant human AChE and Amplite Colormetric acetylcholinesterase assay kit (AAT Bioquest, Sunnyvale, CA) was used to evaluate the chemicals in the Tox21 10K library that inhibit AChE activity. The assay uses 5, 5-dithiobis-(2-nitrobenzoic acid) (DTNB) to quantify the thiocholine produced from the hydrolysis of acetylthiocholine by AChE.
Tox21 Assay Protocol Summary:
For the enzyme-based AChE assay, recombinant human AChE (50 mU/mL) in 4 uL/well was dispensed into black, clear-bottom 1536-well plates using a Multidrop Combi dispenser (Thermo Scientific, MA). Then, 23 nL of compound or DMSO (vehicle control) was transferred into the assay plates by a Pintool Station (Wako Automation, CA). The plates were incubated for 30 min at room temperature, followed by the addition of 4 uL of colorimetric detection cocktail solution (DTNB, acetylthiocholine) into each well using a Flying Reagent Dispenser (Beckman Coulter, CA) and then 10 min incubation at room temperature.
In the case of `CC(C)CC(C)(C)C`, the Potency entry was “inactive”. Still for that read-out and setting: for `Cc1ccc(C(C)(C)C)cc1` the value was “inactive”; for `CN(C)CCOC(=O)C(c1ccccc1)C1(O)CCCC1` (stereo not given), “inactive”; for `CCCCCCO`, “inactive”.

For `CCn1nc(C)c2c1C(=O)NCC(c1ccc(O)cc1)=N2`, the Potency entry is “inactive”.

Turning to `CCCCCCCCCCO[C@@H]1O[C@H](CO)[C@@H](O)[C@H](O)[C@H]1O`, the Potency result was “inactive”. On the same count and under the same terms, for `CCn1nc(C(=O)O)c(=O)c2cc3c(cc21)OCO3` the value was “inactive”; for `Cc1c(Cl)c(=O)oc2cc(O)ccc12`, “inactive”. On the same count and under the same terms, for `CC(C)(C)c1ccc(C(O)CCCN2CCC(C(O)(c3ccccc3)c3ccccc3)CC2)cc1` (stereo not given) the value was “inactive”; for `O=C(Nc1ccccc1-c1ccc(Cl)cc1)c1cccnc1Cl`, “inactive”. Same read-out and setting: the result for `CCCCCCCC/C=C\CCCCCCCCOCCO` reads “inactive”; that for `Cn1cnc([N+](=O)[O-])c1Sc1ncnc2nc[nH]c12`, “inactive”. As for `N[C@@H](Cc1ccc(O)cc1)C(=O)O`, the activity change, negative = inhibition was -0.135% [at 10.5 µM]. As to `CCCCCCC/C=C/C=O`, the Potency entry is “inactive”. `CCOC(=O)O[C@H](C)OC(=O)c1ccc2c(c1)cc(C(=O)NC1CCN(C(C)C)CC1)n2Cc1cc(-c2ccc(Cl)s2)on1`: the Potency entry is “inactive”. The same measure, in the same setting: for `O=C(O)COc1nn(Cc2ccccc2)c2ccccc12` the value was “inactive”. Turning to `O=C(O)C[C@H](O)C[C@H](O)/C=C/c1c(C2CC2)nc2ccccc2c1-c1ccc(F)cc1`, the activity change, negative = inhibition is -2.86% [at 23.6 µM]. With `CC(=O)Oc1ccc([N+](=O)[O-])cc1CCl`, the Potency result is “inactive”.

As for `Nc1ccc(Cl)c(N)c1`, the Potency entry is “inactive”. On the same count and under the same terms, the result for `CCCCCCCCCCOC(C)=O` reads “inactive”. Take `CCCCc1ccc(Cl)cc1`: the Potency result is “inactive”. Same read-out and setting: the result for `O=C(c1ccccc1)c1ccc(Cl)cc1` reads “inactive”; that for `NC(=O)c1nc(-c2cccc(-c3cc(F)ccc3OCC(F)(F)C(F)(F)F)c2)n[nH]1`, “inactive”. As for `O=Cc1cccc([N+](=O)[O-])c1`, the Potency result was “inactive”. Take `SC1CCCC1`: the Potency result was “inactive”. Still for that read-out and setting: for `O=C1[C@@H]2[C@H]3CC[C@H](C3)[C@@H]2C(=O)N1CCCCN1CCN(c2ncccn2)CC1` the value was “inactive”; for `CS(=O)(=O)c1ccc([C@@H](O)[C@@H](CF)NC(=O)C(Cl)Cl)cc1`, “inactive”. For `O=C(Cl)c1cc(Cl)cc(Cl)c1`, the Potency result was “inactive”. As to `CC(Oc1cc(Cl)ccc1Cl)C(=O)O` (stereo not given), the Potency entry is “inactive”.

On to `CC1=CCC2CC1C2(C)C` (stereo not given), for which the Potency result was “inactive”. On the same count and under the same terms, the result for `O=C(O[C@@H](C(=O)O)[C@@H](OC(=O)c1ccccc1)C(=O)O)c1ccccc1` reads “inactive”. In the case of `CC(=O)OC(C(=O)c1ccccc1)c1ccccc1` (stereo not given), the Potency result is “inactive”. On to `O=C(c1ccccc1)c1ccc(O)cc1`, for which the Potency result was “inactive”. Take `NS(=O)(=O)c1cc2c(cc1Cl)CN(C1CCCCC1)C2=O`: the Potency entry is “inactive”. On to `CC(C)Cc1ccc(CC(=O)O)cc1`, for which the Potency result is “inactive”. Regarding `C[C@H]1O[C@H](O[C@H]2[C@H](O)[C@@H](O)[C@@H](O[C@H]3[C@H](O)[C@@H](O)[C@H](O)O[C@@H]3CO)O[C@@H]2CO)[C@H](O)[C@@H](O)[C@@H]1N[C@H]1C=C(CO)[C@@H](O)[C@H](O)[C@H]1O`, the Potency entry was “inactive”. For the compound `CCCC(=O)C(C)=O`, the Potency entry is “inactive”. Consider `Nc1ccc(Nc2ccccc2)cc1`, for which the Potency entry was “inactive”. Regarding `Cc1cccc(C)c1OCC(=O)N[C@@H](Cc1ccccc1)[C@@H](O)C[C@H](Cc1ccccc1)NC(=O)[C@H](C(C)C)N1CCCNC1=O`, the Potency entry was “inactive”. On the same count and under the same terms, for `COCCOCCOCCOCCO` the value was “inactive”.

For the origin of these results see PubChem BioAssay (Tox21).
